In PubChem BioAssay AID1159580 (chemical genetic matrix, 2015):
“And” between values parts separate entries of the source, which are not always exact repeats. Identical values can stand only once. Hit rate of the full screen: of about 5,500 compounds, about 2,000 (36%) were called active. Not shown: some 18% with an inconclusive outcome. No stated cut-off is given here; in the data, active means normalized growth mostly below about 0.91 (no sharp cut-off); inconclusive means no clear call, values can overlap the other calls; inactive means mostly above about 0.92. Some of the results follow.

Assay: chemical genetic growth profiling, strain panel (AID 1159580);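 further: tested at 20 µM; growth read once vehicle control cultures reached saturation at 30 °C; 1 = growth at the plate median or of vehicle wells; lower values mean less growth of the strain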
Conditions: S. cerevisiae deletion strains, growth OD

Measured: normalized growth

C=CCSCC1Nc2cc(Cl)c(S(N)(=O)=O)cc2S(=O)(=O)N1 (configuration not stated)
inactive: locus YAL013W, strain DEP1, hits give low values 1.01 | locus YAL021C, strain ccr4, hits give low values 0.994 | locus YAL026C, strain drs2, hits give low values 1.01 | locus YAL030W, strain snc1, hits give low values 1 | locus YBL061C, strain skt5, hits give low values 1 | locus YBR009C, strain hhf1, hits give low values 0.995 | locus YBR021W, strain FUR4, hits give low values 0.991 | locus YBR023C, strain chs3, hits give low values 1 | locus YBR171W, strain sec66, hits give low values 1.01 | locus YBR229C, strain ROT2, hits give low values 1.01 | locus YBR231C, strain swc5, hits give low values 0.985 | locus YBR279W, strain paf1, hits give low values 1 | locus YCL011C, strain gbp2, hits give low values 1 | locus YCL016C, strain dcc1, hits give low values 0.993 | locus YCL029C, strain bik1, hits give low values 1.02 | locus YCL061C, strain MRC1, hits give low values 1 | locus YCL069W, strain vba3, hits give low values 0.999 | locus YCR088W, strain abp1, hits give low values 1 | locus YDL005C, strain med2, hits give low values 0.997 | locus YDL035C, strain GPR1, hits give low values 1.01 | locus YDL040C, strain nat1, hits give low values 1 | locus YDL074C, strain BRE1, hits give low values 1.01 | locus YDL101C, strain DUN1, hits give low values 1.01 | locus YDL134C, strain PPH21, hits give low values 1.01 | locus YDL185W, strain tfp1, hits give low values 1.02 | locus YDL192W, strain arf1, hits give low values 1.02 | locus YDR001C, strain nth1, hits give low values 1 | locus YDR069C, strain doa4, hits give low values 0.997 | locus YDR101C, strain arx1, hits give low values 1.01 | locus YDR137W, strain rgp1, hits give low values 1 | locus YDR150W, strain NUM1, hits give low values 1.01 | locus YDR159W, strain sac3, hits give low values 0.981 | locus YDR162C, strain NBP2, hits give low values 1.02 | locus YDR195W, strain ref2 1 | locus YDR297W, strain sur2, hits give low values 1 | locus YDR318W, strain mcm21, hits give low values 1.02 | locus YDR334W, strain swr1, hits give low values 1 | locus YDR335W, strain msn5, hits give low values 1.01 | locus YDR388W, hits give low values 1.02 | locus YDR392W, strain spt3, hits give low values 0.939 | locus YDR502C, strain sam2, hits give low values 1.03 | locus YEL003W, strain gim4, hits give low values 1 | locus YEL037C, strain rad23, hits give low values 1 | locus YEL061C, strain CIN8 (second series), hits give low values 0.997 | locus YEL061C, strain CIN8, hits give low values 1 | locus YER015W, strain faa2, hits give low values 1 | locus YER016W, strain bim1, hits give low values 1 | locus YER110C, hits give low values 1.03 | locus YER111C, strain swi4, hits give low values 1 | locus YER155C, strain BEM2 (second series), hits give low values 1 | locus YER155C, strain BEM2, hits give low values 1 | locus YER167W, strain BCK2, hits give low values 1 | locus YFR010W, strain ubp6, hits give low values 1.01 | locus YGL078C, strain dbp3, hits give low values 1.03 | locus YGL086W, strain mad1, hits give low values 1.01 | locus YGL167C, strain pmr1, hits give low values 1 | locus YGL173C, strain kem1, hits give low values 1 | locus YGL227W, strain vid30, hits give low values 0.99 | locus YGL240W, strain doc1, hits give low values 0.992 | locus YGL248W, strain PDE1, hits give low values 1.01 | locus YGL253W, strain hxk2, hits give low values 0.992 | locus YGR078C, strain PAC10, hits give low values 1 | locus YGR135W, strain pre9, hits give low values 1.01 | locus YGR229C, strain SMI1, hits give low values 1.01 | locus YGR252W, strain gcn5, hits give low values 1.06 | locus YHR013C, strain ard1, hits give low values 0.988 | locus YHR027C, strain rpn1, hits give low values 1.01 | locus YHR030C, strain SLT2, hits give low values 1 and 1.06 | locus YHR079C, strain IRE1 (second series), hits give low values 1.02 | locus YHR079C, strain IRE1, hits give low values 1.06 | locus YHR094C, strain hxt1, hits give low values 1.02 | locus YHR129C, strain ARP1, hits give low values 1.02 | locus YHR142W, strain chs7, hits give low values 0.988 | locus YHR200W, strain rpn10, hits give low values 1.03 | locus YIL066C, strain RNR3, hits give low values 1 | locus YIL073C, strain SPO22, hits give low values 1.08 | locus YIL125W, strain kgd1, hits give low values 1.02 | locus YIR030C, strain dcg1, hits give low values 1.03 | locus YJL092W, strain hpr5, hits give low values 0.995 | locus YJL095W, strain BCK1 (second series), hits give low values 0.994 | locus YJL095W, strain BCK1, hits give low values 1 and 1.06 | locus YJL115W, strain asf1, hits give low values 1 | locus YJL129C, strain trk1, hits give low values 0.989 | locus YJL134W, strain LCB3, hits give low values 1.01 | locus YJL154C, strain vps35, hits give low values 0.999 | locus YJL164C, strain tpk1, hits give low values 1.01 | locus YJL166W, strain qcr8, hits give low values 0.998 | locus YJL168C, strain set2, hits give low values 1.03 | locus YJL187C, strain SWE1 (second series), hits give low values 1.01 | locus YJL187C, strain SWE1, hits give low values 1 | locus YJR043C, strain POL32, hits give low values 1 | locus YJR066W, strain TOR1, hits give low values 0.991
